Bioassay records: PubChem, National Center for Advancing Translational Sciences (NCATS)
D1 ag = agonists of human D1 dopamine receptor | HEK293 T-REx D1 cells, calcium flux, agonist mode | activation, % at 2 µM | 360,000 compounds, 1% hits | AID 504660
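Tetracycline-induced HEK293 TREx D1 cells, force-coupled to calcium signalling, were dye-loaded with a no-wash calcium kit. Compound was pin-added after a 10 s baseline. Fluorescence was read kinetically at 1 cycle/s for 180 s, with calcium rises flagged as agonism.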
TRHR agonist = agonists of human TRH receptor; P34981; TRHR cells, calcium flux fluo-8, FDSS agonist mode; activation, % at 2 µM; 360,000 compounds, 0.18% hits; AID 493084
Target sequence (P34981 whole entry, looked up): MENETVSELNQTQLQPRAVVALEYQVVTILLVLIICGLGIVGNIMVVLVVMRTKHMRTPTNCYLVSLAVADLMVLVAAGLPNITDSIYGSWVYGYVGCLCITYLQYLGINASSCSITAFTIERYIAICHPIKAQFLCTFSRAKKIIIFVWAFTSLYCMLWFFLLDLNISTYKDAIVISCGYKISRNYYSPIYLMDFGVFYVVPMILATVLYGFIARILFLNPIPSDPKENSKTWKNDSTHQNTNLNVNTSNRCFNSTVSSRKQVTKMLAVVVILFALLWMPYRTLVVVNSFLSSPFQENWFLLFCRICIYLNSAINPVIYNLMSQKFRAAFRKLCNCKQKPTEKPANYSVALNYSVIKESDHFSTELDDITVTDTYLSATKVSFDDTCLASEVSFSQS
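Fluo-8-loaded TRHR cells; 10 s baseline, compound added, kinetic Ca2+ fluorescence read 1/s, agonist mode.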
D1 antag = blocks dopamine activation of the human D1 receptor | P21728 | HEK293 TREx D1 cells, calcium flux, dopamine EC80; stronger effect = lower value | activity change, negative = inhibition, % at 10 µM | 360,000 compounds, 3.2% hits; in the data active means activity change below about -30%
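Cells carrying a force-coupled, tetracycline-inducible human D1 receptor report calcium flux. Each well gets a 10 s baseline, compound with 180 s monitoring, then an EC80 dopamine stimulus with a second 180 s kinetic read.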
TRHR PAM = allosterically enhances the human TRH receptor; TRHR cells, fluo-8 calcium fluorescence, EC20 TRH enhancement; enhancement, % at 2 µM; 360,000 compounds, 0.66% hits; AID 493056; in the data active means enhancement above about 30%
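TRHR-expressing cells loaded with fluo-8 calcium dye were read kinetically (ex 480/em 530) during compound addition, then stimulated with an EC20 of TRH (10 nM final). Enhancement of the Gq-mediated intracellular calcium response was scored.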
D1 PAM = potentiators of human D1 dopamine receptor; P21728; HEK293 TREx D1 cells, calcium flux, dopamine EC20 potentiation; potentiation, % at 10 µM; 360,000 compounds, 0.036% hits; AID 504651; in the data active means potentiation above about 30%
Large screens that a line does not name were inactive; ! = not active in a repeat. An excerpt weighted towards active compounds, which were near 4.7% of everything screened. Unless noted, no stated cut-off is given here; in the data, active means activation above about 30%; inactive means the rest.

CCOC(=O)N1CCC(Nc2ncnc3c2cnn3-c2ccc(C)cc2C)CC1	D1 antag -31.1
Clc1ccc(CNc2ccc(CNc3ncn[nH]3)cc2)c(Cl)c1	D1 antag -46
CC1CCN(c2cc3c(cc2F)c(=O)c(S(=O)(=O)c2cccc(Cl)c2)cn3Cc2ccccc2)CC1	none
COc1cccc(/C=C2\SC(=S)N(CCCC(=O)N3CCCCC3CCO)C2=O)c1 (stereo unspecified)	none
COc1ccc(CCn2c(=O)c3cccnc3n(Cc3ccc([N+](=O)[O-])cc3)c2=O)cc1OC	D1 antag -46
CCCCCCc1cc2cc(-c3nnc(-c4ccc(C)cc4)o3)c(=O)oc2cc1O	D1 ag 221
CC(=O)c1ccc(Nc2cc(C)nc3c(C)cccc23)cc1	D1 antag -31
O=C(O)c1ccccc1C(=O)N1CCN(c2cccc(Cl)c2)CC1	D1 antag -44
COc1ccc(OC)c(NC(=O)CCc2c(C)nc3c(c(C)nn3C(C)(C)C)c2C)c1	D1 antag -41.6
CN1CCN(C(=O)CCS(=O)(=O)c2cc3c(cc2Cl)NC(=O)CO3)CC1	TRHR PAM 38.9
COc1ccc(C(=O)N/N=C/c2sc(N3CCOCC3)nc2-c2ccccc2)cc1OC	none
COc1cccc(C2C(C(=O)Nc3ccc(Cl)cc3)=C(C)Nc3c(C(=O)Nc4ccccc4)cnn32)c1OC (stereo unspecified)	none
COc1cc2c(-c3ccccc3C)nc3c(c(C)nn3-c3ccccc3)c2cc1OC	none
CCOc1ccc(Cl)cc1CNCCCSc1nc(C)cc(C)n1	D1 antag -38.3
CC1CN(S(=O)(=O)c2cccc(C(=O)Nc3ccc(S(=O)(=O)NC4=NCCCCC4)cc3)c2)CC(C)O1 (stereo unspecified)	none
CCCn1c(CN2CCN(c3ccc(OC)cc3)CC2)nc2c1c(=O)[nH]c(=O)n2C	none
COc1cc(NC(=O)COc2ccc(Cl)cc2)ccc1NC(=O)C(C)C	none
COc1ccc(N2CCN(S(=O)(=O)c3c(C(=O)N4CCOCC4)c(C)n(C)c3C)CC2)cc1	D1 antag -35.3
Cc1ccc(C)n1CCN1CCN(CC(=O)Nc2cc(C(F)(F)F)ccc2Cl)CC1	TRHR PAM 55.1
COc1ccc(CCNC(=O)c2ccc(OCC(=O)N3CCOCC3)c(OC)c2)cc1OC	D1 antag -41.9
CSCCC1NC(=S)N(Cc2ccccc2)C1=O (stereo unspecified)	none
CC(=O)c1cccc(NC(=O)CSCc2ccc(Br)cc2)c1	D1 antag -32.9
CC(C)Cn1c(=O)c2sccc2n2c(CCCC(=O)NCCc3ccccc3)nnc12	none
CCOc1ccccc1NC(=O)c1nc(S(=O)(=O)Cc2cccc(C)c2)ncc1Cl	D1 antag -31.3!
O=C(c1ccc(Cn2cnnn2)cc1)N1CCCC(Nc2ccc(F)cc2)C1 (stereo unspecified)	none
Cc1c(C(=O)N2CCCCC2)c(S(=O)(=O)NCc2ccccc2Cl)c(C)n1C	none
COc1ccc(COC(=O)c2ccc(Cl)c(S(=O)(=O)N3CC(C)OC(C)C3)c2)cc1 (stereo unspecified)	none
CC(=O)c1cc2c(cc1NC(=O)c1cnn(-c3ccc(C)cc3)c1-n1cccc1)OCO2	none
O=C(O)c1cc(Cl)c2ccccc2c1O	none
Cc1cc(C)c(S(=O)(=O)NCCc2sc(-c3cccnc3)nc2C)c(C)c1	none
CCCn1c(CCCNC(=O)c2ccccc2OC)nc2ccccc21	none
Cc1cccc2sc(N(CCN(C)C)C(=O)C3CCN(S(=O)(=O)c4cccs4)CC3)nc12	D1 ag 39
Cc1ccc(NC(=O)CSc2ncn[nH]2)cc1	none
CC(=O)NS(=O)(=O)c1ccc(NC(=O)c2cccc(S(=O)(=O)N3CCc4ccccc43)c2)cc1	none
CCCNC(=O)OCCC12CC3CC(CC(C3)C1)C2	D1 ag 33.4
COc1cc(CNC(=O)c2ccc3c(c2)N(C)C(=O)C2CCCCN32)cc(OC)c1OC (stereo unspecified)	none
O=C(N/N=C/c1cccc(Br)c1)C1CC(=O)N(c2ccccc2)C1 (stereo unspecified)	none
CC(C)/C=C1\CC/C(=C\c2ccc(N(C)C)cc2)C1=O	D1 ag 243, TRHR agonist 94, D1 antag -31
O=[N+]([O-])c1ccc(CN2CCSCC2)cc1	D1 antag -32.8
Cc1ccc(Cl)c(OC(=O)Cn2cnc3c2c(=O)n(C)c(=O)n3C)c1	D1 antag -40.9
CC(=O)Nc1sc(N/N=C\c2ccc(O)cc2)nc1-c1cccs1	none
CCN(CCN(C)C)C(=O)Cn1ncc2c1-c1cc(C)ccc1OC2	D1 antag -33
CCOC(=O)Cc1cc(-c2ccc(O)cc2)nc2ccc3ccccc3c12	none
CCOC(=O)N1CCC(Nc2c(-c3ccc(C)c(C)c3)c(=O)c2=O)CC1	none
CC(C)OC(=O)CC(=O)c1sc2nc3c(cc2c1N)CN(C)CC3	TRHR PAM 37.9
O=C(CSc1cccc[n+]1[O-])N1CCCCCC1	D1 antag -34
CC1CC(C)CN(c2ccc(-n3cnnn3)cc2[N+](=O)[O-])C1 (stereo unspecified)	none
O=C(NCCN1CCOCC1)c1ccc2c(c1)N(Cc1cccc(F)c1)C(=O)c1ccccc1S2	none
CCOC(=O)C1(Nc2nccs2)Sc2ccccc2NC1=O (stereo unspecified)	D1 antag -34
CCOc1ccc(/C=C/C(=O)NCCc2ccc(OC)c(OC)c2)cc1	none
Cc1ccc(C(=O)c2oc3ccccc3c2NC(=O)Cc2ccccc2)cc1	none
CCC(C)NC(=O)c1cc2c(=O)[nH]c3ccc(C)cc3c2s1 (stereo unspecified)	none
COc1cccc(C2C(C(C)=O)=C(C)Nc3ncnn32)c1 (stereo unspecified)	none
COc1ccc(S(=O)(=O)N2CCCC(C(=O)NCCC(C)C)C2)cc1 (stereo unspecified)	D1 antag -30
N#Cc1ccc(CN2CCN(C(=O)c3cc(C4CC4)nn3-c3ccccc3)CC2)cc1	none
Cc1ccc(NC(=O)Cn2c(-c3cncs3)nc3ccccc32)c(Br)c1	none
c1ccc(Nc2nc3ccccc3n3cnnc23)cc1	TRHR PAM 34
Cc1ccc(CSc2oc(-c3ccco3)nc2S(=O)(=O)c2ccc(Br)cc2)cc1	D1 antag -35.1
